In PubChem BioAssay:
Unmarked numbers belong to inactive results. For some assays here: Measured potencies and affinities stand elsewhere. Activity calls are given as the source filed them. Unless noted, no rule for the calls is given here.

Experiments:
[1] = antimalarial activity against Dd2 strain (AID 2302;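 active = growth inhibition above 50% at the single 2 µM test dose, taken to imply half-maximal potency below 2 µM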;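 also: 0% = DMSO untreated growth and 100% = chloroquine plus artemisinin killed control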); details: P. falciparum Dd2 in RBCs, LDH growth readout, 72 h; at 2 µM; active compounds read high
[2] = human hepatoma cell viability loss – ATP luminescence, cytotoxicity control for P. falciparum antimalarial project, primary screen (AID 2303;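 active = inhibition above 50%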;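 also: 0% = DMSO wells and 100% = digitonin-killed cells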); details: HepG2 viability, 24-48 h, at 10 µM, active compounds read high
[3] = biological target: L-lactate dehydrogenase (Plasmodium falciparum (isolate CDC / Honduras)) (UniProt Q27743); assay: PfLDH activity inhibition – cell lysate, 3D7 strain, counter-screen for P. falciparum growth inhibition project (AID 2304);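 also: 0% = vehicle and 100% = reference inhibitor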; details: P. falciparum 3D7 crude extract, LDH APAD/NBT absorbance; at 2 µM; active compounds read high
L-lactate dehydrogenase (Plasmodium falciparum (isolate CDC / Honduras)), sequence (Q27743 whole entry, looked up): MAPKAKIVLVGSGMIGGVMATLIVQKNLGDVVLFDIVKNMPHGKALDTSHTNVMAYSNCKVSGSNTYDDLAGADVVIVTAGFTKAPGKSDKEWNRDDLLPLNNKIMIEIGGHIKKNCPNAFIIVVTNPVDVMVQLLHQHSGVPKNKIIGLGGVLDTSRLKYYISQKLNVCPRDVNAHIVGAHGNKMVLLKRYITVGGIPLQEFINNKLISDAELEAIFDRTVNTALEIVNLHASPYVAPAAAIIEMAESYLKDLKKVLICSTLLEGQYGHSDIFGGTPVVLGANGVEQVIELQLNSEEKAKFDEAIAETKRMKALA

[4] = inhibition of 3D7 malaria parasite growth – strain 3D7 (AID 2306);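 also: 0% = DMSO wells and 100% = chloroquine plus artemisinin control wells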; details: P. falciparum 3D7 erythrocytic growth, LDH absorbance, 72 h; at 2 µM; active compounds read high
[5] = biological target: Calcium-dependent protein kinase 1 (Plasmodium falciparum (isolate 3D7)) (UniProt P62344); assay: PfCDPK1 kinase inhibitors, biochemical, TCAMS library (AID 1159585; cut-off not given, nearly all actives have IC50 up to about 0.98 µM;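 also: inhibitors leave more ATP so luminescence rises with inhibition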); details: recombinant PfCDPK1, Kinase-Glo ATP depletion luminescence
Calcium-dependent protein kinase 1 (Plasmodium falciparum (isolate 3D7)), sequence (P62344 whole entry, looked up): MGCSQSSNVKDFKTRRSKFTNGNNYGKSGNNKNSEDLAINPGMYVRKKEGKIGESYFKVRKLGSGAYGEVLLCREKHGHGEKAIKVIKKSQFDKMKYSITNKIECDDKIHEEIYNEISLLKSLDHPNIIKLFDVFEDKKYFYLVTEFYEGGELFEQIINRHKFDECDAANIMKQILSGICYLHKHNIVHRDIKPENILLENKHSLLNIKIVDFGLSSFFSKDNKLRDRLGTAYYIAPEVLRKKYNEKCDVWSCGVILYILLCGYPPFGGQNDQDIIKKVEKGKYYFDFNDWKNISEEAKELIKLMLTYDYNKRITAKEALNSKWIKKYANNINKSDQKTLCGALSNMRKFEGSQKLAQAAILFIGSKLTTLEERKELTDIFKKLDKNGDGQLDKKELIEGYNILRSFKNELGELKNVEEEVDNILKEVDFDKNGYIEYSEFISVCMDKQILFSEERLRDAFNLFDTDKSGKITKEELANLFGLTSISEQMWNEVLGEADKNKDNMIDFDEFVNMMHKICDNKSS

[6] = biological target: Plasmodium falciparum protein kinase 6 (PK6, PF3D7_1337100) (UniProt Q8IDW1); assay: PfPK6 kinase inhibitors, biochemical, TCAMS library (AID 1159586); details: recombinant PfPK6, Kinase-Glo ATP depletion luminescence
Plasmodium falciparum protein kinase 6 (PK6, PF3D7_1337100), sequence (Q8IDW1 1-305): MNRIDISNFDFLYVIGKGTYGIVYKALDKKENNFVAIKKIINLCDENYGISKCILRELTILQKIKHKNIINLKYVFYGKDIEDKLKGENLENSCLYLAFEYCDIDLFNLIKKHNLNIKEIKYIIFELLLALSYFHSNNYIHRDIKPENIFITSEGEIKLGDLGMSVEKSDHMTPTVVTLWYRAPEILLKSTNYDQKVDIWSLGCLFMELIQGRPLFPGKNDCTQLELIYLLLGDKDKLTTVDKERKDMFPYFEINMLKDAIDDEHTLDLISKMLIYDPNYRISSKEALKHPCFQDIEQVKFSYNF

[7] = biological target: Protein kinase 7 (PK7), Plasmodium falciparum 3D7 (PF3D7_0213400) (UniProt Q7YTF7); assay: inhibition of Plasmodium PK7 catalytic activity – biochemical, TCAMS antimalarial set, Kinase-Glo luminescence (AID 1159587); details: recombinant PfPK7, Kinase-Glo ATP depletion luminescence
Protein kinase 7 (PK7), Plasmodium falciparum 3D7 (PF3D7_0213400), sequence (Q7YTF7 1-343): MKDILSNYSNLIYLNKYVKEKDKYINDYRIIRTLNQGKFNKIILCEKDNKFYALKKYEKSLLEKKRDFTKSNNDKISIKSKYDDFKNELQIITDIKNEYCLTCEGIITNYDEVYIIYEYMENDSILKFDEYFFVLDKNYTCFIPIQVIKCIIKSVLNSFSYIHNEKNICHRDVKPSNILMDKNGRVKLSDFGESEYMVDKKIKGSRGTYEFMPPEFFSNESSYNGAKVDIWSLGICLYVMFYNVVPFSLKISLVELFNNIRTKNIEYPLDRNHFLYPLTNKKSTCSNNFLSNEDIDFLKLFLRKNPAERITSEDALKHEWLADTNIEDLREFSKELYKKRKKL

[8] = biological target: Calcium-dependent protein kinase 4 (Plasmodium falciparum (isolate 3D7)) (UniProt Q8IBS5); assay: PfCDPK4 kinase inhibitors, biochemical, TCAMS library (AID 1159588; cut-off not given, nearly all actives have IC50 up to about 0.91 µM); details: recombinant PfCDPK4, Kinase-Glo ATP depletion luminescence
Calcium-dependent protein kinase 4 (Plasmodium falciparum (isolate 3D7)), sequence (Q8IBS5 whole entry, looked up): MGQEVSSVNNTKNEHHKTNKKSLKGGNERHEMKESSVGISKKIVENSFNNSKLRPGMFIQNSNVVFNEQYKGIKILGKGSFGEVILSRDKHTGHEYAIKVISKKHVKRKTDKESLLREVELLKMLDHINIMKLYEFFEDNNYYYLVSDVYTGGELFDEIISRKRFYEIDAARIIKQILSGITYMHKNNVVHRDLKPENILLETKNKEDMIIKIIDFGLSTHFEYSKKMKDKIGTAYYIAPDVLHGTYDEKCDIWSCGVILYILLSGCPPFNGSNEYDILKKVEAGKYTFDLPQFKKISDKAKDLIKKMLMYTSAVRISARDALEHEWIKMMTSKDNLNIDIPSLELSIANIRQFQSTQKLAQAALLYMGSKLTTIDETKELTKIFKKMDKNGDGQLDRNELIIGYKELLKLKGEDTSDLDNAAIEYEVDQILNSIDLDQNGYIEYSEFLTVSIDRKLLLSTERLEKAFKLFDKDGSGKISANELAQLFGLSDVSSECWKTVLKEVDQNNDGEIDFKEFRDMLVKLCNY

| SMILES | growth inhibition [1] | inhibition [2] | inhibition [3] | growth inhibition [4] | outcome [5] | outcome [6] | outcome [7] | outcome [8] |
| --- | --- | --- | --- | --- | --- | --- | --- | --- |
| O=C(Nc1ccc(Cl)cc1)c1cc(Cl)ccc1NC(=O)C1CCc2ccccc2O1 (stereo not given) | 63% (active) | 1% | -1% | 98% (active) | inactive | inactive | inactive | inactive |
| O=C1C(c2ccccc2)=C(Nc2ccc([N+](=O)[O-])cc2)c2ccccc21 | 73% (active) | -2% | -2% | 95% (active) | inactive | inactive | inactive | inactive |
| COc1ccc(-c2ccc(NC(=O)c3cccc(C#N)c3)cc2)cc1CN1CCCC(C(N)=O)C1 (stereo not given) | 44% | 12% | 0% | 98% (active) | inactive | inactive | inactive | inactive |
| COc1ccc(CNCc2ccsc2)cc1-c1ccc(S(=O)(=O)NCCN2CCCC2)s1 | 34% | 39% | -7% | 101% (active) | inactive | inactive | inactive | inactive |
| Nc1ccc(-c2ccc3ccnc(N)c3c2)cn1 | 100% (active) | 43% | 3% | 101% (active) | inactive | inactive | inactive | inactive |
| COc1ccc(NC(=O)c2ccc(-c3cc(NC(=O)c4ccnc(N5CCCC5)c4)ccc3C)s2)cc1N1CCN(C)CC1 | 100% (active) | 15% | 6% | 100% (active) | inactive | inactive | inactive | inactive |
| CN(C)CCCN1CCN(C(=O)c2cc3cc(-c4ccccc4)ccc3n2S(=O)(=O)c2ccccc2)CC1 | 94% (active) | 32% | 4% | 101% (active) | inactive | inactive | inactive | inactive |
| O=C(N1CCN(c2ccnc3cc4c(cc23)N(Cc2ccccc2)CC4)CC1)C(F)(F)F | 100% (active) | 8% | 3% | 100% (active) | inactive | inactive | inactive | inactive |
| CN(CCNCc1ccc(-c2cccc(-c3nc4ccccc4[nH]3)c2)cc1)S(C)(=O)=O | 29% | 9% | -2% | 101% (active) | inactive | inactive | inactive | inactive |
| CC1CC(C)CN(CC(O)CNC(=O)Nc2ccc(Br)cc2)C1 (stereo not given) | 44% | 13% | 5% | 94% (active) | inactive | inactive | inactive | inactive |
| CCn1c(CN2CCN(Cc3ccccc3)CC2)nc2cc(NC(=O)c3cccs3)ccc21 | 95% (active) | 0% | 2% | 97% (active) | inactive | inactive | inactive | inactive |
| CCN(CC)CCCNc1ncc2c(-c3ccc(NC(=O)Nc4cc(C(F)(F)F)ccc4F)cc3)nn(C)c2n1 | 74% (active) | 81% (active) | -3% | 99% (active) | inactive | inactive | inactive | inactive |
| CC(C)=CC1C(C(=O)n2c(N)nc3ccccc32)C1(C)C (stereo not given) | 3% | 16% | -6% | 99% (active) | inactive | inactive | inactive | inactive |
| O=C(CCCC(=O)Nc1ccc(C2=NCCN2)cc1)Nc1ccc(C2=NCCN2)cc1 | 81% (active) | 3% | 2% | 91% (active) | inactive | inactive | inactive | inactive |
| O=C(Nc1cccc(CN2CCCN(Cc3ncc[nH]3)CC2)c1)c1ccc(Cl)c(Cl)c1 | 16% | 8% | 1% | 100% (active) | inactive | inactive | inactive | inactive |
| Cc1c(C)n(C2CCCC2)c2ncnc(OC3CCN(CC(=O)NCC4CC4)CC3)c12 | 89% (active) | 20% | 1% | 89% (active) | inactive | inactive | inactive | inactive |
| Cc1cccc2[nH]c(-c3cccc(-c4cccc(NC(=O)c5ccncc5)c4)c3)nc12 | 78% (active) | 22% | -3% | 100% (active) | inactive | inactive | inactive | inactive |
| N=c1n(CCN2CCCCC2)c2ccccc2n1CC(=O)c1cccc([N+](=O)[O-])c1 | 0% | 10% | -1% | 94% (active) | inactive | inactive | inactive | inactive |
| COc1ccc(NC(=O)NCC2CCCN(CCCCCNC(=O)/C=C/c3ccc(Cl)c(Cl)c3)C2)c(OC)c1 (stereo not given) | -2% | 8% | -6% | 95% (active) | inactive | inactive | inactive | inactive |
| CC(=O)c1ccc(-n2ccnc2)cc1 | -1% | -4% | -3% | 92% (active) | inactive | inactive | inactive | inactive |

| SMILES | growth inhibition [1] | inhibition [2] | inhibition [3] | growth inhibition [4] | outcome [5] | outcome [6] | outcome [7] | outcome [8] |
| --- | --- | --- | --- | --- | --- | --- | --- | --- |
| Nc1ncc(-c2ccc(F)cc2)cc1-c1nc2ccc(Cl)cc2[nH]1 | 44% | 45% | 0% | 99% (active) | inactive | inactive | inactive | inactive |
| CC(C)c1ccc(NC(=O)c2ccc(CN3CCCN(Cc4cccc(Cl)c4)CC3)cc2)cc1 | 12% | 45% | 5% | 90% (active) | inactive | inactive | inactive | inactive |
| O=C(O)C[C@H](NC(=O)c1cc(-c2ccc3c(c2)OCO3)no1)C(=O)O (tested in a mixture with another compound) | -3% | -4% | -2% | 98% (active) | inactive | inactive | inactive | inactive |
| Cc1cc(N2CCCCC2)nc2ccc(NC(=O)c3cncc(Br)c3)cc12 | 86% (active) | -3% | 0% | 101% (active) | inactive | inactive | inactive | inactive |
| Cc1cccc2[nH]c(-c3ccc(-c4ccc(CN5CCN(c6ccncc6)CC5)cc4)s3)nc12 | 98% (active) | 85% (active) | 2% | 102% (active) | inactive | inactive | inactive | inactive |
| O=C(Nc1cccc(-c2nn3ccccc3c2-c2ccnc(Nc3cccc(N4CCCC4=O)c3)n2)c1)c1cc(F)ccc1F | 51% (active) | 59% (active) | 3% | 99% (active) | inactive | inactive | inactive | inactive |
| CCOC(=O)c1cc(=O)c2ccc(OCC#N)cc2o1 | 86% (active) | 2% | -6% | 88% (active) | inactive | inactive | inactive | inactive |
| CNC(=O)Cc1ccc(C(=O)Nc2cccc(-c3ccc(-c4nc5c(C)cccc5[nH]4)s3)c2)cc1 | 25% | 66% (active) | 0% | 91% (active) | inactive | inactive | inactive | inactive |
| CC1(C)S(=O)(=O)CC(O)CS1(=O)=O | 9% | 8% | 3% | 98% (active) | inactive | inactive | inactive | inactive |
| CCN1CCC(N(Cc2ccc(-c3ccc(C(F)(F)F)cc3)cc2)C(=O)Cn2nc(C)c(=O)cc2SCc2ccc(F)cc2)CC1 | 94% (active) | 77% (active) | -1% | 94% (active) | inactive | inactive | inactive | inactive |
| CN(Cc1ccccc1)C1CCCN(c2cc(NC(=O)c3ccc(F)cc3)ccn2)C1 (stereo not given) | 95% (active) | 7% | 0% | 93% (active) | inactive | inactive | inactive | inactive |
| O=C(Nc1ccc([N+](=O)[O-])cc1)Nc1nc2ccc(Cl)cc2s1 | 33% | 63% (active) | 2% | 92% (active) | inactive | inactive | inactive | inactive |
| C=CCn1c(Sc2ccc(C#N)c([N+](=O)[O-])c2)nnc1-c1ccc(OC)cc1 | 74% (active) | -5% | 0% | 96% (active) | inactive | inactive | inactive | inactive |
| CC1=C(C(=O)Nc2cc3cn[nH]c3cc2F)C(c2cccc(NS(C)(=O)=O)c2)CC(=O)N1 (stereo not given) | 97% (active) | -10% | -4% | 96% (active) | inactive | inactive | inactive | inactive |
| O=C(c1c(-c2[nH]c3ccccc3c2C(=O)C(F)(F)F)[nH]c2ccccc12)C(F)(F)F | 99% (active) | 18% | 3% | 97% (active) | inactive | inactive | inactive | inactive |
| CCCC/C=C(\Cl)c1ccc(O)c2c1C[C@H]1C[C@H]3[C@H](N(C)C)C(=O)C(C(N)=O)=C(O)[C@@]3(O)C(=O)C1=C2O | 98% (active) | 16% | -4% | 90% (active) | inactive | inactive | inactive | inactive |
| COc1ccc2nc3ccccc3c(NCCN3CCN(C)CC3)c2c1 | 10% | 11% | 1% | 81% (active) | inactive | inactive | inactive | inactive |
| O=C(Nc1ccc(Cl)cc1)Nc1nc2ccc([N+](=O)[O-])cc2[nH]1 | 6% | -2% | 3% | 101% (active) | inactive | inactive | inactive | inactive |
| COc1cc(F)c2ncc(Cl)c(CCN3CCC(NCc4ccc5c(c4)NC(=O)CS5)CC3)c2c1 | 85% (active) | 27% | -6% | 100% (active) | inactive | inactive | inactive | inactive |
| C[C@H]1CN(Cc2cccc(-c3cc(CNC(=O)c4cccc(C(=O)c5ccc(Cl)c(Cl)c5)c4)ccc3F)c2)CCN1 | 42% | 40% | 2% | 85% (active) | inactive | inactive | inactive | inactive |
